MazEF act – activators of E. coli MazEF toxin-antitoxin RNase. P0AE70. FAM/BHQ RNA-DNA oligo cleavage fluorescence, 5 h. actives 0.32% (n = 350,000). activation, % at 20 µM; in the data active = activation above about 50%
Anthrax LF prot – anthrax lethal factor protease inhibition; actives 0.12% (n = 360,000); multiplex microsphere protease cleavage assay, LF; P15917; inhibition, % at 10 µM; note: plate controls were buffer without enzyme for full effect and enzyme alone for no effect
Target sequence (P15917 whole entry, looked up): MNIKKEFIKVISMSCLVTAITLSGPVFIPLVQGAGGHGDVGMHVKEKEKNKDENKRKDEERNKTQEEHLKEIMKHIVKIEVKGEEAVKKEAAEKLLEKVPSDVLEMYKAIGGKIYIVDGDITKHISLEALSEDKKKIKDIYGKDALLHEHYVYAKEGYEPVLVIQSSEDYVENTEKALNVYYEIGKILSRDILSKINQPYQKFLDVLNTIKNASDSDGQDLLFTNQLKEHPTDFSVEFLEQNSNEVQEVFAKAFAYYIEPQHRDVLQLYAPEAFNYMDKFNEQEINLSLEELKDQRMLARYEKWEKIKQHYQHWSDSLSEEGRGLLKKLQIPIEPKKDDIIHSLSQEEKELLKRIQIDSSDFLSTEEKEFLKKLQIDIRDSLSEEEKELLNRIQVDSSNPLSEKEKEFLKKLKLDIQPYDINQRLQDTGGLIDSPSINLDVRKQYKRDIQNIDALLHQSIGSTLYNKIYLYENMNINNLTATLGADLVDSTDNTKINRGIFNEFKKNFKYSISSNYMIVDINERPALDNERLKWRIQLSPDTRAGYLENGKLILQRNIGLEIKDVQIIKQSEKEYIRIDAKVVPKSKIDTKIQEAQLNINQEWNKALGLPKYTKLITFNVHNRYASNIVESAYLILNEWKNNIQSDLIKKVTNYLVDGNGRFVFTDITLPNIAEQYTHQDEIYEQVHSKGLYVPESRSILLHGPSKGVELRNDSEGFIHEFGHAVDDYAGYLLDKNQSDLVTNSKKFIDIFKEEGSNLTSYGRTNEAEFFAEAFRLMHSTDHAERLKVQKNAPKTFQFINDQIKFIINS
BoNT-A LC inh2 – BoNT A light chain protease inhibition; multiplex microsphere protease substrate cleavage, flow cytometry; inhibition, % at 10 µM; actives 0.17% (n = 360,000); AID 588499; note: plate controls were buffer without enzyme for full effect and enzyme alone for no effect
BoNT-F LC inh – blocks Botulinum neurotoxin F light chain protease; actives 0.22% (n = 360,000); inhibition, % at 10 µM; Multiplex microsphere protease cleavage assay, flow cytometry; in the data active = inhibition above about 35%, passing the limit was not always enough; inconclusive = no clear call, values can overlap the other calls; note: plate controls were buffer without enzyme for full effect and enzyme alone for no effect
SSB-PriA inh – inhibitors of Klebsiella pneumoniae PriA binding to SSB C-terminal tail. inhibition, % at 33 µM. AlphaScreen SSBct-PriA binding, biotinylated peptide. actives 0.6% (n = 430,000). AID 1272365; in the data active = inhibition mostly above about 37%, no sharp cut-off; inactive = mostly below about 20%;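 note: plate controls were negative control peptide for no effect and reference peptide for full effect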
Autofluor counter – compound fluorescence in toxin protease inhibitor counterscreen. compound autofluorescence counterscreen, microsphere flow cytometry; active compounds read high. fluorescence intensity (test concentration not listed). actives 3.1% (n = 360,000). AID 624483; in the data active = fluorescence intensity above about 16000; inconclusive = no clear call, values can overlap the other calls
Starred values were filed as active, the others as inactive; ? = inconclusive; · = no result given; + = active, no number; ! = a repeat was not active. Compounds with a hit are over-represented: about 3.3% of the library has one in this group of screens. Cut-off read from the data, not from the text of the source, unless noted: active = inhibition above about 30%; inconclusive = no clear call, values can overlap the other calls; inactive = below that.

SMILES	MazEF act	Anthrax LF prot	BoNT-A LC inh2	BoNT-F LC inh	SSB-PriA inh	Autofluor counter
COc1ccc(CSc2cccc3cccnc23)cc1[N+](=O)[O-]	-10	-1	1	-3	45*	2110
O=C(NNC(=O)c1ccccn1)c1ccccn1	·	·	·	·	58*	·
CCCCOc1cccc(C2C(C(=O)c3ccc(C)o3)=C(O)C(=O)N2c2nnc(C)s2)c1 (centres undefined)	154*	3	-2	11	1	6728
COc1ccc(CCNc2nc(-c3ccncc3)cs2)cc1OC	-2	-4	-1	-2	1	4537
COC(=O)Nc1sc2c(c1C(=O)NCc1ccco1)CCC2	-3	-2	?	1	4	20826*
CC(=O)Nc1ccc(N=Cc2nc(-c3ccc(C)cc3)oc2O)cc1	245*	-5	0	-3	8	4024
COC(=O)Nc1ccc(S(=O)(=O)NCc2ccnc(-c3cccs3)c2)cc1	·	·	·	·	-11	·
Nc1c(C(=O)N2CCCCC2)sc(=S)n1-c1ccccc1	-6	0	-1	-2	17	21338*
Cc1ccc(C)c(N2CC(O)(c3ccc4c(c3)OCCO4)[N+]3=C2CCCC3)c1 (centres undefined)	·	·	·	·	2	·
COc1ccc(-c2ccc(C)c(NC(=O)c3cccs3)c2)nn1	·	·	·	·	-7	·
O=C(COc1ccccc1)Nc1nnc(S(=O)(=O)N2CCCCCC2)s1	5	-1	1	6	95*	4269
CC(C)(C)NC(=O)CN(C(=O)CS(=O)CC(=O)Nc1ccc(F)cc1)c1ccc(F)c(Cl)c1 (centres undefined)	-5	0	-1	-3	-8	20160*
CN(C)c1cc(NN=Cc2ccccc2C(F)(F)F)nc(N(C)C)n1	·	·	·	·	4	·
CCOCCc1nnc(NC(=O)C(CC)c2ccccc2)s1 (centres undefined)	2	0	0	-5	-12	16622*
CC1CN(Cc2ccccc2)c2nc3c(c(=O)n(C)c(=O)n3C)n2C1 (centres undefined)	6	0	?	-1	3	20687*
CCN(CC)S(=O)(=O)c1ccc(S(=O)(=O)N(CC(=O)Nc2ccccc2)CC2CCCO2)cc1 (centres undefined)	-11	0	-4	-5	-9	17027*
CC1CCCCC1NC(=O)C1CCN(S(=O)(=O)N2CCOCC2)CC1 (centres undefined)	6	0	0	0	-1	11248
O=C(Nc1ccc(-n2cnnc2)cc1)C1=Cc2ccccc2OC=C1	·	·	·	·	-18	·
COC(=O)Cc1c(C)c2ccc(OC(C)C)cc2oc1=O	5	1	0	-3	-5	4642
COc1ccc(CNC(=O)CSc2nnc3c(n2)[nH]c2ccc(F)cc23)cc1	-10	8	-6	-11	-11	3652
CCN(CC)S(=O)(=O)c1cccc(S(=O)(=O)c2cccc(S(=O)(=O)N(CC)CC)c2)c1	-1	-5	?	0	-22	22967*
Cc1cc(C)n(-c2nc3ccccc3nc2Nc2ccc3c(c2)OCO3)n1	-8	-6	2	-7	-69	5720
COc1ccccc1C(CNc1ncccc1[N+](=O)[O-])N(C)C (centres undefined)	12	0	0	-2	8	3543
CCOCCCNC(=O)c1[nH]c(C)c(C(C)=O)c1C	-1	2	0	-1	-9	3431
Cc1nc(N2CCN(c3ccccc3)CC2)nc2c1C(=O)CC(c1ccccc1)C2 (centres undefined)	-11	-12	6	6	3	17903*
SMILES	MazEF act	Anthrax LF prot	BoNT-A LC inh2	BoNT-F LC inh	SSB-PriA inh	Autofluor counter
O=c1ncn(-c2ccccc2F)c2ncccc12	3	1	4	4	-25	21215*
CCOc1nn(CC)cc1C(=O)NCc1ccccc1Cl	·	·	·	·	18	·
Cc1ccc(OCCCCn2ccnc2)c(Cl)c1	-2	-15	7	8	-11	19999*
Cc1nc2ccc(NC(=O)CCCc3ccccc3)cc2c(=O)n1-c1ccc(F)cc1	·	·	·	·	4	·
c1nc(N2CCCC2)c2[nH]cnc2n1	7	-1	?	0	-7	23416*
O=C(c1cc(-c2ccc(Cl)cc2)on1)N1CCOCC1	3	-2	-3	-2	-4	21336*
Cc1cc(NC(=O)COc2ccccc2F)n(-c2nc3c(cnn3-c3cccc(C)c3C)c(=O)[nH]2)n1	·	·	·	·	43*	·
CCOc1ccc(C=NNC(=O)C(O)c2ccccc2)c(O)c1 (centres undefined)	·	·	·	·	-10	·
Cc1cc(OCC(=O)Nc2ccc(F)c(Cl)c2)nc(N2CCN(c3ccccc3)CC2)n1	·	·	·	·	-1	·
COC(=O)[C@@H]1C[C@@]2(O)[C@@H](O)[C@@H](O)[C@@H](O)C[C@H]2N1Cc1cc(OC)cc(OC)c1	-8	1	1	3	101*	2793
Fc1ccccc1CSc1ncnc2c1oc1ccccc12	-4	-1	3	8	-14	19470*
COc1ccccc1OCCNc1ccc(S(=O)(=O)N2CCCC2)cn1	167*	·	·	·	2	·
CCOC(=O)c1ccc2nc(-c3ccccc3)cc(OCC(=O)NC3CCCC3)c2c1	·	·	·	·	-7	·
COc1ccccc1NC(=O)C(=O)NCC[C@H]1CCCCN1S(=O)(=O)c1ccc(F)cc1C	·	·	·	·	0	·
O=[N+]([O-])c1ccc(/C=C/C2=NN(c3ccccc3)C(c3ccco3)C2)cc1 (centres undefined)	-22	40*	57*	66*	3	34435*
COc1ccc(Cl)cc1NC(=O)N1CC(c2nc3ccc(C)cc3[nH]2)C1	·	·	·	·	-17	·
O=S(=O)(Nc1cnn(C2CCOCC2)c1)c1cccnc1	·	·	·	·	-17	·
COc1ccccc1/C=C/C=C1\Oc2c(ccc(O)c2CN2CCN(CCO)CC2)C1=O	-134	12	31*	1	2	2160
CC(=O)Nc1ccc(Nc2nc(-c3cc4ccccc4oc3=O)cs2)cc1	63*	4	3	?	-12	3041
CC(C)NS(=O)(=O)c1ccc(OCC(=O)Nc2ccc(F)cc2F)cc1	6	-2	-3	-4	-20	24368*
O=C(NCc1nnc(SCCN2CCOCC2)o1)c1ccccc1	·	·	·	·	2	·
COc1ccc(C(=O)C2C(=O)N(c3ccccc3)N=C2c2ccccc2)c(OC)c1 (centres undefined)	·	·	·	·	-10	·
N[C@@H](C(=O)O)c1cccnc1	·	·	·	·	-4	·
Cn1c(=O)oc2cc(S(=O)(=O)N3CCCCC3)ccc21	-1	-5	0	8	-11	4345
CCOC(=O)N1CCC(NC(=O)c2ccc(CNS(=O)(=O)c3ccc(F)cc3)cc2)CC1	-6	-2	-8	-7	-11	17979*
SMILES	MazEF act	Anthrax LF prot	BoNT-A LC inh2	BoNT-F LC inh	SSB-PriA inh	Autofluor counter
C[C@@H](C(=O)NC1CCCC1)n1nc(-c2ccc3c(c2)OCO3)ccc1=O	·	·	·	·	-2	·
Cc1cc(C(=O)NCc2cc(C)n(C)n2)sc1-c1ccccc1	-1	-9	3	3	-17	18215*
CCCCc1nc2ccccc2c(N)c1CCC	·	·	·	·	-2	·
COc1ccc(Oc2cn[nH]c2-c2ccc(O)cc2O)cc1	12	1	1	2	3	2561
CCOC(=O)CSc1nc2ccc(C)cc2cc1C#N	296*	-4	0	-14	-15	9011
C=CCc1ccccc1OCCn1ccnc1	2	6	-2	-8	11	10388
